# Compounds with a hit are over-represented: about 3.4% of the library has one in this group of screens.
# TEAD-YAP inh – TEAD-YAP interaction inhibition, primary screen, TEAD-YAP interaction inhibitor project, luminescence, HEK-TIYL cells. TEAD-Gal4/YAP UAS-luciferase luminescence. inhibition, % at 9.12 µM. hit rate 1.4% among 640,000. AID 1259422, 2018; in the data active = inhibition above about 32%
# MITF inh – MITF inhibitors, primary screen, biochemical, AlphaScreen, human | Microphthalmia-associated transcription factor (Homo sapiens), O75030 | inhibition, % at 2.6 µM | hit rate 0.91% among 650,000 | AlphaScreen MITF homodimerization, bead proximity signal; in the data active = inhibition above about 50%
# Target sequence (O75030 whole entry, looked up): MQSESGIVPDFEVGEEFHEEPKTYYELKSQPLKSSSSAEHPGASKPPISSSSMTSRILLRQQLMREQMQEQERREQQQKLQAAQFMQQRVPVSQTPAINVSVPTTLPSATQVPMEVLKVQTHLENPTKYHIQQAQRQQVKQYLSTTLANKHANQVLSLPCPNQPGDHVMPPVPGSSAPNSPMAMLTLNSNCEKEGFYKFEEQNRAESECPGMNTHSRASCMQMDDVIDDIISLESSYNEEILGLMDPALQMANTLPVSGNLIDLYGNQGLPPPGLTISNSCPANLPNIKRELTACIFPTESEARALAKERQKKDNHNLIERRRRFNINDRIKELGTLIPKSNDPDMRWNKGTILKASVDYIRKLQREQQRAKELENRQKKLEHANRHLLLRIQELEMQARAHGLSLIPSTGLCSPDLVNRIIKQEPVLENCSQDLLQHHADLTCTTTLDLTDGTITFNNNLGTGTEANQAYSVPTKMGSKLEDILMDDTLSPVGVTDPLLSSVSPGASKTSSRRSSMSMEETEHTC
# FBW7 activator – FBW7 E3 ligase activators, primary screen, biochemical, AlphaScreen, human. hit rate 0.13% among 650,000. normalized activity (activation), % at 26.1 µM. AID 1259310, 2017. AlphaScreen FBW7–phospho-cyclin E peptide binding, activator screen. F-box/WD repeat-containing protein 7 (Homo sapiens), Q969H0; in the data active = normalized activity above about 1.9%;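 also: purified mutant Fbw7 with reduced substrate affinity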
# GPR151 ag – activators of human GPR151, primary screen, cell-based, PathHunter beta-arrestin, luminescence; AID 1508602, 2020; PathHunter beta-arrestin GPR151 cells; activation, % at 11.2 µM; G-protein coupled receptor 151 (Homo sapiens), Q8TDV0; hit rate 1% among 650,000; in the data active = activation above about 4.9%
# Hits are given with their value; 0 = inactive; - = not tested or not shown; ! = a repeat was not active.
SMILES,TEAD-YAP inh,MITF inh,FBW7 activator,GPR151 ag
CCOc1ccc(N2C(=O)NC(=O)/C(=C\c3ccc(OC)c(OC)c3)C2=O)cc1,0,0,0,0
FC(F)(F)c1cccc(CNc2nc(Nc3cccnc3)nc3c2ncn3-c2ccsc2)c1,55.8,0,0,0
CCOc1ccc(NC(=O)c2cc(S(=O)(=O)NCc3ccccc3Cl)ccc2F)cc1,45,0,0,0
COC(=O)CCCNc1ncnc2scc(-c3ccccc3)c12,35,0,0,0
O=C1CCCN1CCCNc1nc(Nc2ccc(-n3ccnc3)cc2)nc2c1ncn2C1CCCCC1,0,0,0,0
c1csc(CNc2ncnc3ccccc23)c1,51.1,0,0,0
Cc1nn(C)c(C)c1-c1nc(NCCc2ccc(O)cc2)c2ncn(-c3ccsc3)c2n1,55.6,0,0,0
O=C1CCCN1CCCNc1nc(NCCCN2CCCC2=O)c2ncn(-c3ccsc3)c2n1,38.7,0,0,0
N#C/C(=C\c1ccc(OCc2ccccc2)cc1)c1nc2ccccc2c(=O)[nH]1,0,0,0,0
CC(=O)c1ccc(NC(=O)COC(=O)c2cccnc2)cc1,0,0,0,0
CC(C)c1ccc2nc(NC(=O)c3ccccc3)sc2c1,39,0,0,0
O=[N+]([O-])c1cccc(C(Nc2nccs2)c2ccc3cccnc3c2O)c1 (centres undefined),38,0,0,0
COc1ccc(C2CC(=O)C3=C(C2)NC(C)=C(C(=O)OCc2ccccc2)C3c2cccc([N+](=O)[O-])c2)cc1 (centres undefined),59,0,0,0
Cc1nnc(SCC(=O)c2cc(C)n(CC3CCCO3)c2C)s1 (centres undefined),41,0,0,0
Cc1cccc(-c2noc(-c3ccc(C(C)(C)C)cc3)n2)c1,49,0,0,0
CCOC(=O)c1csc2c1CCC(Br)(Br)C2=O,0,0,0,0
O=C(Nc1ccc(Cl)c(Cl)c1)C1CC(=O)N(c2cccc([N+](=O)[O-])c2)C1 (centres undefined),0,0,0,0
O=C(Nc1ccc(F)cc1)c1ccc(Cl)c([N+](=O)[O-])c1,48,0,0,0
CN=c1scc(-c2cccs2)n1/N=C/c1ccccc1O,95,0,0,0
CCOc1ccc(-n2c3nc(=O)[nH]c(=O)c-3cc3cc4c(cc32)OCO4)cc1,0,0,0,0
Nc1ccc2oc(-c3ccc4nc[nH]c4c3)nc2c1,61,0,0,0
O=C1CCCN1CCn1cnc2c(Nc3ccc(Oc4ccccc4)cc3)nc(N3CCc4ccccc4C3)nc21,0,0,0,0
c1cn(-c2ccc(Nc3nccc(Nc4ccc(N5CCOCC5)cc4)n3)cc2)cn1,50,0,0,0
CC1(c2csc(Nc3ccccc3Cl)n2)CCC(=O)O1 (centres undefined),35,0,0,0
Cc1ccc(NC(=O)CN(c2ccc(I)cc2)S(C)(=O)=O)cc1,0,0,0,0
SMILES,TEAD-YAP inh,MITF inh,FBW7 activator,GPR151 ag
N/C(=N\OC(=O)c1ccc(F)cc1)c1ccc(Br)cc1,0,0,2.1,0
COc1ccc([C@@H]2C[C@H]3CN(C4Cc5ccccc5C4)C(=O)[C@]34CCCN24)c(F)c1,0,0,0,0
COc1cccc(C2=Nn3c(nnc3-c3ccccc3)SC2)c1,0,0,0,0
CN(C)c1cccc(Nc2nc(NCc3ccccc3)c3[nH]cnc3n2)c1,0,0,2.4,0
CC(C)c1ccc(C#N)c(SCC(=O)Nc2ccccc2C(=O)O)n1,0,0,3.9,0
O=C(NC1CCCCC1)C(c1ccncc1)N(C(=O)C(F)(F)F)C1CC1 (centres undefined),0,0,0,0
O=C(c1ccccc1)N(Cc1ccccc1F)OCc1ccccc1F,0,0,0,0
CCOc1ccc(C(=O)Nc2cc(-c3nc4cc(C)ccc4o3)ccc2Cl)cc1,0,0,0,0
O=C(CSc1ccc(F)cc1)Nc1ccccc1O,0,0,0,0
COc1cccc2cc(C(=O)Nc3ccccc3)/c(=N/O)oc12,34,0,0,0
CCCN(CCO)Cc1cccc2ccccc12,0,0,0,0
CCCOc1ccccc1C1CC(=O)NC2=C1C(=O)CCC2 (centres undefined),50,0,0,0
COc1ccc(NC2=CC(=O)CC(c3ccccc3)C2)c(OC)c1 (centres undefined),48,0,0,0
CC(C)(C)c1ccc(CSc2nc3ccccc3c3nc(-c4ccc([N+](=O)[O-])cc4)nn23)cc1,0,0,0,0
CC1(C)CC(=O)C2=C(C1)Nc1ccccc1N1C(=O)c3ccccc3C21 (centres undefined),0,0,0,0
O=[N+]([O-])c1ccc(Sc2nnc(Cc3ccccc3)o2)nc1,57,0,0,0
Cc1cc(C)c2c(N)c(C(=O)Nc3nccs3)sc2n1,70,0,0,0
C=CCN1/C(=C/c2cccc[n+]2C)Sc2ccccc21,77.2,0,0,0
CC(C)Cn1c(N)c(C(=O)c2ccc(N3CCCCC3)c([N+](=O)[O-])c2)c(=O)[nH]c1=O,0,0,0,0
CCN(CC)c1ccc2cc(I)c(=O)oc2c1,0,0,2.9,0
COc1ccc(C2C=C(c3cccc(Br)c3)Nc3nnnn32)cc1OC (centres undefined),0,0,0,0
C/C(=N/Nc1nc2c(c(=O)n(C)c(=O)n2C)n1Cc1ccccc1)c1ccccc1O,0,0,0,0
Cc1ccc(S(=O)(=O)C2(C(=O)NCCc3ccccc3)CC2)cc1,0,0,0,0
CO/N=C(\CSc1cccc(OC)c1)c1sc2ncnn2c1C,0,0,0,0
N#Cc1c(NC(=O)CSc2ncn[nH]2)sc2c1CCCC2,49,0,0,0
SMILES,TEAD-YAP inh,MITF inh,FBW7 activator,GPR151 ag
COCCNCc1c(C(=O)O)c(C)n(Cc2c(F)cccc2Cl)c1C,0,0,0,0
CCc1ccc(N(CC(=O)NCCOC)C(=O)CCC(=O)Nc2ccccn2)cc1,0,0,0,0
Brc1cccc(/C=N/Nc2ncnc3nc[nH]c23)c1,57,0,0,0
Cc1cc(C(=O)CNCc2ccco2)c(C)n1-c1c(C)n(C)n(-c2ccccc2)c1=O,0,0,0,0
COC(=O)c1ccc(C)c(NS(=O)(=O)c2ccc(C)cc2)c1,56,0,0,0
CCn1c(=N)c(C(=O)NC)cc2c(=O)n3cccc(C)c3nc21,32,0,0,0
COc1ccc(-c2cc(C(F)(F)F)c3nc(OC(C)C(C)=O)oc3n2)cc1OC (centres undefined),81,0,0,0
O=C(NCc1ncc(C(F)(F)F)cc1Cl)c1cn2ccsc2n1,0,0,2.0,0
C=CCNC(=O)C(C)N(c1ccc(C)cc1)S(C)(=O)=O (centres undefined),0,0,0,0
COc1cc(/C=C(\C#N)C(=O)Nc2ccc(Cl)cc2)cc([N+](=O)[O-])c1O,0,0,0,0
N#Cc1cc(-c2ccnc(Nc3ccc(N4CCC(O)CC4)cc3)n2)cc(N2CCOCC2)c1,47.3,0,0,0
Oc1ccc(CCNc2nc(Nc3ccccc3)nc3nc[nH]c23)cc1,51.8,0,0,0
CCOc1ccc2c(c1)C(C)=CC(C)(C)N2C(=O)CCl,0,0,0,0
COc1ccc(C=O)cc1OC(=O)c1ccccc1,0,0,0,0
O=[N+]([O-])c1cc2c(cc1C(O)c1nnc(-c3ccccc3)o1)OCO2 (centres undefined),81,0,0,0
COc1ccccc1CN1CCCC(CCC(=O)N2CCN(c3ccccn3)CC2)C1 (centres undefined),0,0,0,0
N[C@@H](Cc1ccc(O)c(O)c1)C(=O)O,0,79!,0,0
